Hit rate of the full screen: of about 5,500 compounds, about 2,000 (36%) were called active. About 18% were inconclusive and are not listed. No stated cut-off is given here; in the data, active means normalized growth mostly below about 0.91 (no sharp cut-off); inconclusive means no clear call, values can overlap the other calls; inactive means mostly above about 0.92. The list shows a part of the results.
Experiment: chemical genetic growth profiling, strain panel (AID 1159580);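 further: tested at 20 µM; growth read once vehicle control cultures reached saturation at 30 °C; 1 = growth at the plate median or of vehicle wells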
Details: growth OD

Measured: normalized growth

COc1ccc(-c2cc(=O)c3c(OC)cc(OC)cc3o2)cc1
inactive: S. cerevisiae deletion strains, locus YAL013W, strain DEP1, stronger effect = lower value 0.981 | S. cerevisiae deletion strains, locus YBR021W, strain FUR4, stronger effect = lower value 0.903 | S. cerevisiae deletion strains, locus YBR229C, strain ROT2, stronger effect = lower value 1 | S. cerevisiae deletion strains, locus YCL029C, strain bik1, stronger effect = lower value 1.01 | S. cerevisiae deletion strains, locus YDL035C, strain GPR1, stronger effect = lower value 0.981 | S. cerevisiae deletion strains, locus YDL074C, strain BRE1, stronger effect = lower value 0.905 | S. cerevisiae deletion strains, locus YDL101C, strain DUN1, stronger effect = lower value 0.988 | S. cerevisiae deletion strains, locus YDL134C, strain PPH21, stronger effect = lower value 0.984 | S. cerevisiae deletion strains, locus YDL185W, strain tfp1, stronger effect = lower value 0.996 | S. cerevisiae deletion strains, locus YDL192W, strain arf1, stronger effect = lower value 0.986 | S. cerevisiae deletion strains, locus YDR101C, strain arx1, stronger effect = lower value 0.977 | S. cerevisiae deletion strains, locus YDR150W, strain NUM1, stronger effect = lower value 1 | S. cerevisiae deletion strains, locus YDR162C, strain NBP2, stronger effect = lower value 0.944 | S. cerevisiae deletion strains, locus YDR318W, strain mcm21, stronger effect = lower value 0.973 | S. cerevisiae deletion strains, locus YDR388W, stronger effect = lower value 0.99 | S. cerevisiae deletion strains, locus YDR502C, strain sam2, stronger effect = lower value 0.963 | S. cerevisiae deletion strains, locus YEL061C, strain CIN8, stronger effect = lower value 0.997 | S. cerevisiae deletion strains, locus YER110C, stronger effect = lower value 1.02 | S. cerevisiae deletion strains, locus YER155C, strain BEM2, stronger effect = lower value 0.993 | S. cerevisiae deletion strains, locus YER167W, strain BCK2, stronger effect = lower value 0.989 | S. cerevisiae deletion strains, locus YGL078C, strain dbp3, stronger effect = lower value 1 | S. cerevisiae deletion strains, locus YGL086W, strain mad1, stronger effect = lower value 1 | S. cerevisiae deletion strains, locus YGL248W, strain PDE1, stronger effect = lower value 0.988 | S. cerevisiae deletion strains, locus YGR078C, strain PAC10, stronger effect = lower value 0.948 | S. cerevisiae deletion strains, locus YGR135W, strain pre9, stronger effect = lower value 0.926 | S. cerevisiae deletion strains, locus YGR229C, strain SMI1, stronger effect = lower value 0.873 | S. cerevisiae deletion strains, locus YGR252W, strain gcn5, stronger effect = lower value 0.834 | S. cerevisiae deletion strains, locus YHR030C, strain SLT2, stronger effect = lower value 0.997 | S. cerevisiae deletion strains, locus YHR079C, strain IRE1 (second series), stronger effect = lower value 0.979 | S. cerevisiae deletion strains, locus YHR094C, strain hxt1, stronger effect = lower value 1.01 | S. cerevisiae deletion strains, locus YHR129C, strain ARP1, stronger effect = lower value 0.99 | S. cerevisiae deletion strains, locus YHR200W, strain rpn10, stronger effect = lower value 0.992 | S. cerevisiae deletion strains, locus YIL066C, strain RNR3, stronger effect = lower value 0.965 | S. cerevisiae deletion strains, locus YIL073C, strain SPO22, stronger effect = lower value 0.983 | S. cerevisiae deletion strains, locus YIL125W, strain kgd1, stronger effect = lower value 1.01 | S. cerevisiae deletion strains, locus YIR030C, strain dcg1, stronger effect = lower value 0.993 | S. cerevisiae deletion strains, locus YJL095W, strain BCK1, stronger effect = lower value 0.888 | S. cerevisiae deletion strains, locus YJL134W, strain LCB3, stronger effect = lower value 0.994 | S. cerevisiae deletion strains, locus YJL168C, strain set2, stronger effect = lower value 0.998 | S. cerevisiae deletion strains, locus YJL187C, strain SWE1 (second series), stronger effect = lower value 0.957 | S. cerevisiae deletion strains, locus YJR043C, strain POL32, stronger effect = lower value 0.983 | S. cerevisiae deletion strains, locus YJR075W, strain HOC1, stronger effect = lower value 0.968 | S. cerevisiae deletion strains, locus YKL009W, strain mrt4, stronger effect = lower value 0.987 | S. cerevisiae deletion strains, locus YKL068W, stronger effect = lower value 1.01 | S. cerevisiae deletion strains, locus YKL085W, strain MDH1 (second series), stronger effect = lower value 1.01 | S. cerevisiae deletion strains, locus YKL085W, strain MDH1, stronger effect = lower value 1.01 | S. cerevisiae deletion strains, locus YKL190W, strain CNB1, stronger effect = lower value 0.996 | S. cerevisiae deletion strains, locus YKR001C, strain vps1, stronger effect = lower value 0.996 | S. cerevisiae deletion strains, locus YLR039C, strain RIC1, stronger effect = lower value 1.03 | S. cerevisiae deletion strains, locus YLR058C, strain SHM2, stronger effect = lower value 0.988 | S. cerevisiae deletion strains, locus YLR102C, strain apc9, stronger effect = lower value 0.998 | S. cerevisiae deletion strains, locus YLR262C, strain YPT6, stronger effect = lower value 1.02 | S. cerevisiae deletion strains, locus YLR268W, strain sec22, stronger effect = lower value 0.95 | S. cerevisiae deletion strains, locus YLR330W, strain CHS5, stronger effect = lower value 0.999 | S. cerevisiae deletion strains, locus YLR342W, strain FKS1 (second series), stronger effect = lower value 0.951 | S. cerevisiae deletion strains, locus YLR371W, strain rom2, stronger effect = lower value 1.01 | S. cerevisiae deletion strains, locus YLR418C, strain cdc73, stronger effect = lower value 0.869 | S. cerevisiae deletion strains, locus YML016C, strain PPZ1, stronger effect = lower value 1 | S. cerevisiae deletion strains, locus YML032C, strain rad52, stronger effect = lower value 0.969 | S. cerevisiae deletion strains, locus YML124C, strain tub3, stronger effect = lower value 1 | S. cerevisiae deletion strains, locus YMR078C, strain ctf18, stronger effect = lower value 0.988 | S. cerevisiae deletion strains, locus YMR223W, strain ubp8, stronger effect = lower value 0.972 | S. cerevisiae deletion strains, locus YMR263W, strain SAP30, stronger effect = lower value 0.95 | S. cerevisiae deletion strains, locus YMR307W, strain GAS1, stronger effect = lower value 0.839 | S. cerevisiae deletion strains, locus YNL067W, strain RPL9B, stronger effect = lower value 0.962 | S. cerevisiae deletion strains, locus YNL128W, strain TEP1, stronger effect = lower value 0.981 | S. cerevisiae deletion strains, locus YNL153C, strain GIM3, stronger effect = lower value 0.955 | S. cerevisiae deletion strains, locus YNL233W, strain BNI4, stronger effect = lower value 0.923 | S. cerevisiae deletion strains, locus YNL250W, strain rad50, stronger effect = lower value 1.01 | S. cerevisiae deletion strains, locus YNL271C, strain bni1, stronger effect = lower value 1.02 | S. cerevisiae deletion strains, locus YNL298W, strain CLA4, stronger effect = lower value 1 | S. cerevisiae deletion strains, locus YNL307C, strain MCK1, stronger effect = lower value 0.93 | S. cerevisiae deletion strains, locus YNL322C, strain KRE1, stronger effect = lower value 1.01 | S. cerevisiae deletion strains, locus YNR052C, strain pop2, stronger effect = lower value 0.995 | S. cerevisiae deletion strains, locus YOL006C, strain TOP1, stronger effect = lower value 0.858 | S. cerevisiae deletion strains, locus YOL012C, strain htz1 1.8 | S. cerevisiae deletion strains, locus YOL147C, strain pex11, stronger effect = lower value 0.989 | S. cerevisiae deletion strains, locus YOR061W, strain CKA2, stronger effect = lower value 0.999 | S. cerevisiae deletion strains, locus YOR069W, strain VPS5, stronger effect = lower value 1 | S. cerevisiae deletion strains, locus YOR136W, strain idh2, stronger effect = lower value 0.996 | S. cerevisiae deletion strains, locus YOR144C, strain elg1, stronger effect = lower value 1 | S. cerevisiae deletion strains, locus YOR184W, strain ser1, stronger effect = lower value 0.967 | S. cerevisiae deletion strains, locus YOR316C, strain cot1, stronger effect = lower value 1 | S. cerevisiae deletion strains, locus YPL055C, strain LGE1, stronger effect = lower value 0.92 | S. cerevisiae deletion strains, locus YPL241C, strain CIN2, stronger effect = lower value 0.996 | S. cerevisiae deletion strains, locus YPR119W, strain clb2, stronger effect = lower value 1 | S. cerevisiae deletion strains, locus YPR141C, strain kar3, stronger effect = lower value 1.01 | S. cerevisiae deletion strains, locus YPR163C, strain tif3, stronger effect = lower value 0.971 | S. cerevisiae deletion strains, locus YPR167C, strain met16, stronger effect = lower value 1 | S. cerevisiae deletion strains, strain wtn01, stronger effect = lower value 0.963 | S. cerevisiae strains, strain wild type, stronger effect = lower value 0.992
